Assay in all cases: DAPPL (digital affinity profiling via proximity ligation, sequencing); 10 mM Tris-HCl pH 7.5, 50 mM NaCl, 1 mM DTT, 4% glycerol, room temperature, 30 min; GST-TFs on glutathione beads, 16-mer random dsDNA library, 0.1% formaldehyde crosslink after washing; high values mean tight binding
One experiment deals with T1, FEV (Homo sapiens, UniProt Q99581 1-238).
T1 sequence: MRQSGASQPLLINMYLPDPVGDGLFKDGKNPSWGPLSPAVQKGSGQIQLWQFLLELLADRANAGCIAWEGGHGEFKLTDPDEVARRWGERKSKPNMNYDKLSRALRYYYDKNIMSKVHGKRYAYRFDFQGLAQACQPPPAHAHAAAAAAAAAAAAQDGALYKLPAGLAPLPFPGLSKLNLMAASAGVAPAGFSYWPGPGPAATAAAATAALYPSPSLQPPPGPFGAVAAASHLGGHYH
Conditions: protein: recombinant; tags: N-terminal GST; dsDNA, one strand shown. The method in brief: (§1)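 Human transcription factors fused to GST were expressed in yeast, captured on glutathione beads, given DNA barcodes and pooled with a GST-only negative control. Pools were incubated with 200 nmole of a 16-mer random double-stranded DNA library in Tris/NaCl/DTT/glycerol buffer at room temperature for 30 min. They were then washed, crosslinked with 0.1% formaldehyde, proximity-ligated (BsaI/T4 ligase, 1 h, 37 °C), PCR-amplified and sequenced on an Illumina NextSeq500. Binding signal is each 6-mer's read frequency for a factor divided by its frequency for the GST control.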

For a further experiment, the target named is ETV5 (Homo sapiens, UniProt P41161 1-510). Conditions: protein: recombinant; tags: N-terminal GST; dsDNA, one strand shown. In short, it runs like this:
as §1

For a further experiment, the target named is HSF1 (Homo sapiens, UniProt Q00613 1-529). The conditions noted are these: protein: recombinant; tags: N-terminal GST; chain copies: 3; dsDNA, one strand shown. In short, it runs like this: as §1
Sequence of HSF1 (Q00613 whole entry): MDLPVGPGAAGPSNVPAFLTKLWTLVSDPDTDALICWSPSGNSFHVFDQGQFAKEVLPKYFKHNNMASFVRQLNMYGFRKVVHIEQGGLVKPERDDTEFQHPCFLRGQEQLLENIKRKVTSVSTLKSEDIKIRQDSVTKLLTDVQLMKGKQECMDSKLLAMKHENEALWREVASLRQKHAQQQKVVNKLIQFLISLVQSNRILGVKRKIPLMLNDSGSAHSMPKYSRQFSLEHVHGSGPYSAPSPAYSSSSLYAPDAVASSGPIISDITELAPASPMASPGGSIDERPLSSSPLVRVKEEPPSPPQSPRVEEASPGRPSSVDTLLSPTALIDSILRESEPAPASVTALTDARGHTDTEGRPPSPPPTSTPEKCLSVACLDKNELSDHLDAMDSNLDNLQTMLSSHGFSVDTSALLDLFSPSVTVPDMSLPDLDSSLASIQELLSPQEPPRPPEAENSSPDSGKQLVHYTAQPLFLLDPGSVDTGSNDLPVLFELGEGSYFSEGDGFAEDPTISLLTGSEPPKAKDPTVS
The target of the next experiment is T2, SPIC (Homo sapiens, UniProt Q8N5J4 1-248).
T2 sequence: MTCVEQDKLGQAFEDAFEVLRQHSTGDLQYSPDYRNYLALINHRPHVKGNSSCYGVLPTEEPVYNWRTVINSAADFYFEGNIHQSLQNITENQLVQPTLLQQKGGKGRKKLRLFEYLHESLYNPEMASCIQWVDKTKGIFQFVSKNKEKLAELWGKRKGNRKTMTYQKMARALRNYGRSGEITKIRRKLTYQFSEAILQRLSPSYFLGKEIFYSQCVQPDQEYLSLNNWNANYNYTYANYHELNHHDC
The conditions noted are these: protein: recombinant; tags: N-terminal GST; dsDNA, one strand shown. In short, it runs like this:
as §1

The target in a further experiment is ELF4 (Homo sapiens, UniProt Q99607 1-663). The conditions noted are these: protein: recombinant; tags: N-terminal GST; dsDNA, one strand shown. In short, it runs like this:
as §1

Another experiment has as its target T3, ELK4 (Homo sapiens, UniProt P28324-2 1-405).
T3 sequence: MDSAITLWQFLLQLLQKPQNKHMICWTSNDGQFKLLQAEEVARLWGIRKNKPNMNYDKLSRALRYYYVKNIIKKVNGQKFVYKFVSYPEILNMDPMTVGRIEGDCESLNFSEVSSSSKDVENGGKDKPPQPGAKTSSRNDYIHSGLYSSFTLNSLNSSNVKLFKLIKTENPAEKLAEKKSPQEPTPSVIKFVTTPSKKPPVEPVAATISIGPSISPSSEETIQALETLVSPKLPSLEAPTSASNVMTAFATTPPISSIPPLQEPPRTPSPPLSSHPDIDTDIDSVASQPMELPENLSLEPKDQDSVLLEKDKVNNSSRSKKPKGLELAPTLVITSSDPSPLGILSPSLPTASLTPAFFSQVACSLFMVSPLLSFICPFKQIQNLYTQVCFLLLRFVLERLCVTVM
The conditions noted are these: protein: recombinant; tags: N-terminal GST; dsDNA, one strand shown. In short, it runs like this:
as §1

For the next experiment, the target named is T4, ETV2 (Homo sapiens, UniProt O00321 1-342).
T4 sequence: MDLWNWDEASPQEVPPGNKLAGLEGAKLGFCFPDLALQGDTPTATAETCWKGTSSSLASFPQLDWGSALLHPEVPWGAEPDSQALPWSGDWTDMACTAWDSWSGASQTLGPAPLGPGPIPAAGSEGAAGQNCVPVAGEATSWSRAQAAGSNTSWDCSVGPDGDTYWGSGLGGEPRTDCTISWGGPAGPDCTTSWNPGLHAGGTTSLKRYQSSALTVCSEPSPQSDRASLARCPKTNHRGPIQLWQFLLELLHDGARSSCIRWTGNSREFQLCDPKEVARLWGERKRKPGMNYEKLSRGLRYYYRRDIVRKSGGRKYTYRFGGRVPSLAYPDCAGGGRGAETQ
Conditions: protein: recombinant; tags: N-terminal GST; dsDNA, one strand shown. In short, it runs like this:
as §1

The target in a further experiment is T5, ELF3 (Homo sapiens, UniProt P78545 1-371).
T5 sequence: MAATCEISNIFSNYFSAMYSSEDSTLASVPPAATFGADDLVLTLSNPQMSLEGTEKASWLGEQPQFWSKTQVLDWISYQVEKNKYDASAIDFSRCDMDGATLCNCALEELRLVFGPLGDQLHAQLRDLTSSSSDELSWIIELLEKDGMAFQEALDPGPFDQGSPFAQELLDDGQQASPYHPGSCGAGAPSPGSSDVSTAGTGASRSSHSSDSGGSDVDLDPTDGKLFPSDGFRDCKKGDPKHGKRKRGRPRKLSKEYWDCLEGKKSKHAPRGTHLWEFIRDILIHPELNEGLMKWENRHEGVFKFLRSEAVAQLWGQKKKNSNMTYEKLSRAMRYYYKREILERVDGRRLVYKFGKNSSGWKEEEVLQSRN
The conditions noted are these: protein: recombinant; tags: N-terminal GST; dsDNA, one strand shown. The method in brief:
as §1

In a further experiment the target is CRX (Homo sapiens, UniProt O43186 1-299). The conditions noted are these: protein: recombinant; tags: N-terminal GST; dsDNA, one strand shown. In short, it runs like this:
as §1

The next experiment deals with ETV1 (Homo sapiens, UniProt P50549 1-477). The conditions noted are these: protein: recombinant; tags: N-terminal GST; dsDNA, one strand shown. In short, it runs like this:
as §1

The next experiment has as its target T6, ERF (Homo sapiens, UniProt P50548 1-548).
T6 sequence: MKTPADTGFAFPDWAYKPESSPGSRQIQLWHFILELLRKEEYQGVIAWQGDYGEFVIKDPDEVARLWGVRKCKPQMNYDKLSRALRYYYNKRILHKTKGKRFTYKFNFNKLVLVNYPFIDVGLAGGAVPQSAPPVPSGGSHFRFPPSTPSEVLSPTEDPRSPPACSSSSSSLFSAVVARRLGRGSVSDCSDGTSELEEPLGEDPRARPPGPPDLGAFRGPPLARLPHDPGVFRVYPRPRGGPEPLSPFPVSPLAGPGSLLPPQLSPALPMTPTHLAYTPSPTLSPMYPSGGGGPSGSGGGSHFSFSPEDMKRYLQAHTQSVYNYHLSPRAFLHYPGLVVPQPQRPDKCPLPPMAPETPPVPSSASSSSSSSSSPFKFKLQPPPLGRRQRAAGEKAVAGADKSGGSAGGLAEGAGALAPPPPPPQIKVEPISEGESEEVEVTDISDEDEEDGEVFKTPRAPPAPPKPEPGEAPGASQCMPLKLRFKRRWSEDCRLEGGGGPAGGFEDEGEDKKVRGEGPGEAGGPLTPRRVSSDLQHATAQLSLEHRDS
Conditions: protein: recombinant; tags: N-terminal GST; dsDNA, one strand shown. The method in brief:
as §1

Another experiment concerns the target T7, ETV3L (Homo sapiens, UniProt Q6ZN32 1-361).
T7 sequence: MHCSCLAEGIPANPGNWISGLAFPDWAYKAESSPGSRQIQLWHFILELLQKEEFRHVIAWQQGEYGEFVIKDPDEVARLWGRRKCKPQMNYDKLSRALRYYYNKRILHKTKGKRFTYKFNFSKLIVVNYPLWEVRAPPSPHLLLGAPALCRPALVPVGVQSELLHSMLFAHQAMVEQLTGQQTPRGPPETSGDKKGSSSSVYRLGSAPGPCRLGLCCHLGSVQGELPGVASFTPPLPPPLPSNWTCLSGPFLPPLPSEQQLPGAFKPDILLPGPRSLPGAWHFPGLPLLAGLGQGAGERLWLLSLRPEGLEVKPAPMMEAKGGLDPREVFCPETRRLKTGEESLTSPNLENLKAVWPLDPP
The conditions noted are these: protein: recombinant; tags: N-terminal GST; dsDNA, one strand shown. In short, it runs like this: as §1

Another experiment addresses T8, ETS2 (Homo sapiens, UniProt P15036 1-469).
T8 sequence: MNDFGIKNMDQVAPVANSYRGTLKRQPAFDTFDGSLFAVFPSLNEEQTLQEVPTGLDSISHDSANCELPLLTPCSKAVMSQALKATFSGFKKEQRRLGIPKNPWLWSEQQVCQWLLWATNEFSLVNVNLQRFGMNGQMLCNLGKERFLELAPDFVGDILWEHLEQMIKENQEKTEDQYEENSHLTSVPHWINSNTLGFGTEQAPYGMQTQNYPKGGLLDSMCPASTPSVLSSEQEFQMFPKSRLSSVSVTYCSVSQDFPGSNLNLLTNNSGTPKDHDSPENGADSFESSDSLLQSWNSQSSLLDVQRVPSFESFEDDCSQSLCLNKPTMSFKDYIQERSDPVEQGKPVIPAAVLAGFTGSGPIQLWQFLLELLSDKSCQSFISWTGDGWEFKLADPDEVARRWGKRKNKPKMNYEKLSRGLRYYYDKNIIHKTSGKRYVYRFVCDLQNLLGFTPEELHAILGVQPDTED
Conditions: protein: recombinant; tags: N-terminal GST; dsDNA, one strand shown. In short, it runs like this: as §1

In a further experiment the target is T9, SPDEF (Homo sapiens, UniProt O95238 1-335).
T9 sequence: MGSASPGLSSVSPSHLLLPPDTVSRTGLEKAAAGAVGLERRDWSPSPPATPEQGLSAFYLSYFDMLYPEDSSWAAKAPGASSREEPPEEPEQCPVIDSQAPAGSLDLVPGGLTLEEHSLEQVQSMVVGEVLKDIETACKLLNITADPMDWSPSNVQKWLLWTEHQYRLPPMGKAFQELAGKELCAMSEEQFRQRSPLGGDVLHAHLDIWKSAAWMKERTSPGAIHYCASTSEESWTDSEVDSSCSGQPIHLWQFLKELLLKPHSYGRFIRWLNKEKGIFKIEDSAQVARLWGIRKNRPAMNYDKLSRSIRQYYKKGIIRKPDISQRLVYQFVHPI
The conditions noted are these: protein: recombinant; tags: N-terminal GST; dsDNA, one strand shown. In short, it runs like this: as §1

The target of a further experiment is T10, ETV7 (Homo sapiens, UniProt Q9Y603 1-341).
T10 sequence: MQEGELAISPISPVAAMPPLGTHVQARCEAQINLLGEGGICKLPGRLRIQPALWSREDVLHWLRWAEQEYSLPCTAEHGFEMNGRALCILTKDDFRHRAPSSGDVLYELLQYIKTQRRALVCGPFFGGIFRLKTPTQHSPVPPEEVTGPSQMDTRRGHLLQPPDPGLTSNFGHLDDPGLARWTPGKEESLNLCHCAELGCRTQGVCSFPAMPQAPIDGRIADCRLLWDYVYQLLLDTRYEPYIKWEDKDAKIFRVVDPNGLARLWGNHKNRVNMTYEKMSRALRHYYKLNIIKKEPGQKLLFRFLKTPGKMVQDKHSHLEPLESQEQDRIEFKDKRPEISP
Conditions: protein: recombinant; tags: N-terminal GST; dsDNA, one strand shown. The method in brief: as §1

The next experiment concerns the target T11, ELF5 (Homo sapiens, UniProt Q9UKW6-2 1-255).
T11 sequence: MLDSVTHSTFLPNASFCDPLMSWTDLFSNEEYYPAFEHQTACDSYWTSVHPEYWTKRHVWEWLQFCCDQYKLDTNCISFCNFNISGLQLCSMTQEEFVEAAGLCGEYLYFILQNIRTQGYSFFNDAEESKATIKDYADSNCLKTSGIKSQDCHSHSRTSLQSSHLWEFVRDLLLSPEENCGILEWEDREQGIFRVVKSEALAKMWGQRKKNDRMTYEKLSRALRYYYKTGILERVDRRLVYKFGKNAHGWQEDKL
Conditions: protein: recombinant; tags: N-terminal GST; dsDNA, one strand shown. The method in brief:
as §1

The target in the next experiment is T12, ETV3 (Homo sapiens, UniProt P41162-2 1-143).
T12 sequence: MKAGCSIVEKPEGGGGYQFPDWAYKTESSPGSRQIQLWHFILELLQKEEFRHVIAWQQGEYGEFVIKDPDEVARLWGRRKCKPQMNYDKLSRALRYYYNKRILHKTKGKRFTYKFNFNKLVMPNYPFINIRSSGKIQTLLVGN
Conditions: protein: recombinant; tags: N-terminal GST; dsDNA, one strand shown. In short, it runs like this: as §1

For another experiment, the target named is ETV6 (Homo sapiens, UniProt P41212 1-452). The conditions noted are these: protein: recombinant; tags: N-terminal GST; dsDNA, one strand shown. In short, it runs like this:
as §1

Sequence of CRX (O43186 whole entry): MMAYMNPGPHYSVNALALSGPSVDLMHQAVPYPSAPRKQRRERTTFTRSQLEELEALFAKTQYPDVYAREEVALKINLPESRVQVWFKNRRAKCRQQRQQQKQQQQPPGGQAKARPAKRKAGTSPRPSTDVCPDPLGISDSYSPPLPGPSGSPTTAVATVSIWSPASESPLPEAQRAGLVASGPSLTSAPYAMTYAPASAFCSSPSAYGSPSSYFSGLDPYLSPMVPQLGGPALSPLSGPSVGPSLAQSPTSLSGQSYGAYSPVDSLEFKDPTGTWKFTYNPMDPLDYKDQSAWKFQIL
Sequence of ETV1 (P50549 whole entry): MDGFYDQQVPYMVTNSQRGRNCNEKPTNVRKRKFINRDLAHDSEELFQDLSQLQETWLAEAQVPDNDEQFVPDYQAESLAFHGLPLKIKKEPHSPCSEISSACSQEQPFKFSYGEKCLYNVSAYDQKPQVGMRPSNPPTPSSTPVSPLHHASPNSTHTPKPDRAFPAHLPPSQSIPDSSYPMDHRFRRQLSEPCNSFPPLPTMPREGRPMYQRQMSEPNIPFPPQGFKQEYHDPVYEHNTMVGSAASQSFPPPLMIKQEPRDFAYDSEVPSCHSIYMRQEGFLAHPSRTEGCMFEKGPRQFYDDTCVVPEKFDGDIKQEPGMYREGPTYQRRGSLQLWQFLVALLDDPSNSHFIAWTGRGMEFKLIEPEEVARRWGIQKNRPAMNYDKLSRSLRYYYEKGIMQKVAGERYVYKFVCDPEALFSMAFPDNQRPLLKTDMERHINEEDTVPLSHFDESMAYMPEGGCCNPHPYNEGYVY
Sequence of ETV5 (P41161 whole entry): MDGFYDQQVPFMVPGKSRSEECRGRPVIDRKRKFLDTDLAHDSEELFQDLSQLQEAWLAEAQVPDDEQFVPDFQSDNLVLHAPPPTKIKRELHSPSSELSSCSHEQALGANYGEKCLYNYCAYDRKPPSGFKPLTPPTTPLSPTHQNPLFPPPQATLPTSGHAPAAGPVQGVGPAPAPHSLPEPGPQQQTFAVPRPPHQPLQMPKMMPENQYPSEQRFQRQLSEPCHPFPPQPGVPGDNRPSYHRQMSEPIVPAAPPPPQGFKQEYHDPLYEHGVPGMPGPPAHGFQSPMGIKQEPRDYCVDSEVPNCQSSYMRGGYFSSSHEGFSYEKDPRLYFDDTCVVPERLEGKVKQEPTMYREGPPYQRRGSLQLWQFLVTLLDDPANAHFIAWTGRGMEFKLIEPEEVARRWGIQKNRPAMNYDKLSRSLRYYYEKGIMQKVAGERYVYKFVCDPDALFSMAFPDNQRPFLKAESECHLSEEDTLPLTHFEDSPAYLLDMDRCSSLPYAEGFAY
Sequence of ELF4 (Q99607 whole entry): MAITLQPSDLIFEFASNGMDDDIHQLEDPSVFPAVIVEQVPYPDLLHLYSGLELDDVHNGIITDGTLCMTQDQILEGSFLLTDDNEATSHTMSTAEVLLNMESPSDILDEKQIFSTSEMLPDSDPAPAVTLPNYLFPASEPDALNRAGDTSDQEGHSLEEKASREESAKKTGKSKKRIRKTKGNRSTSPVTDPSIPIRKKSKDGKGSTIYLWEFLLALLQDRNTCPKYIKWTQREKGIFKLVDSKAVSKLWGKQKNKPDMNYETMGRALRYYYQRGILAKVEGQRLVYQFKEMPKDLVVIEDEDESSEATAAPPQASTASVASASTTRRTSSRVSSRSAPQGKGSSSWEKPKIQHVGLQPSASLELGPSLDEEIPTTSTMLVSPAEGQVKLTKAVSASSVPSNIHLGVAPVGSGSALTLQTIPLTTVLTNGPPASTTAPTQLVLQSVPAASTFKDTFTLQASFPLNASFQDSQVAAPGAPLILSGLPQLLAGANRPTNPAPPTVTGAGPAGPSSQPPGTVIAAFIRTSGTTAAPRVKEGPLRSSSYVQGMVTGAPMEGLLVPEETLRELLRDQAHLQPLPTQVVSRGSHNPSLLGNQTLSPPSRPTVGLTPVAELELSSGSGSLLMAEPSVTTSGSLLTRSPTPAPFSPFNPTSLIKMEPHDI
Sequence of ETV6 (P41212 whole entry): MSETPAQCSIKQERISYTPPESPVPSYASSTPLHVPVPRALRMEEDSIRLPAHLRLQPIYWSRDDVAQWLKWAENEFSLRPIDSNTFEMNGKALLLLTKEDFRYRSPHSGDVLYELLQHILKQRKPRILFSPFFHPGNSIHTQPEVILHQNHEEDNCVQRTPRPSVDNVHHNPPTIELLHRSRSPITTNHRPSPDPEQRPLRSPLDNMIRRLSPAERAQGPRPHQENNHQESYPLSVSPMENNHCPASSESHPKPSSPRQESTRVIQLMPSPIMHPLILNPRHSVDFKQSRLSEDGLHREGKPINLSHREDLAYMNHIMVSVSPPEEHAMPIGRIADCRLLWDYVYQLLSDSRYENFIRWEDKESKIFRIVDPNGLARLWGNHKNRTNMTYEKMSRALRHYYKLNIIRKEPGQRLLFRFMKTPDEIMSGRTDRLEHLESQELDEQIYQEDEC

As to AACATC, the binding signal in the experiment with FEV is 1.63 fold enrichment (6-mer frequency, TF over GST control); with ETV5 it was 1.51 fold enrichment (6-mer frequency, TF over GST control); with HSF1 it was 1.3 fold enrichment (6-mer frequency, TF over GST control); in the experiment with SPIC, 1.44 fold enrichment (6-mer frequency, TF over GST control); in the experiment with ELF4, 1.41 fold enrichment (6-mer frequency, TF over GST control); in the experiment with ELK4 it was 1.41 fold enrichment (6-mer frequency, TF over GST control). The binding signal is 1.45 fold enrichment (6-mer frequency, TF over GST control) in the experiment with ETV2; 1.5 fold enrichment (6-mer frequency, TF over GST control) in the experiment with ELF3; 1.12 fold enrichment (6-mer frequency, TF over GST control) with CRX; 1.43 fold enrichment (6-mer frequency, TF over GST control) with ETV1; 1.43 fold enrichment (6-mer frequency, TF over GST control) with ERF; 1.41 fold enrichment (6-mer frequency, TF over GST control) in the experiment with ETV3L. For the same sequence, the binding signal is 1.45 fold enrichment (6-mer frequency, TF over GST control) with ETS2; 1.68 fold enrichment (6-mer frequency, TF over GST control) with SPDEF; 1.35 fold enrichment (6-mer frequency, TF over GST control) with ETV7; 1.64 fold enrichment (6-mer frequency, TF over GST control) in the experiment with ELF5; 1.5 fold enrichment (6-mer frequency, TF over GST control) in the experiment with ETV3; 1.4 fold enrichment (6-mer frequency, TF over GST control) in the experiment with ETV6.

These data come from PMC7862700, “An all-to-all approach to the identification of sequence-specific readers for epigenetic DNA modifications on cytosine”.
